This passage reports Potency results from PubChem BioAssay (NCATS).

Inconclusive results are not listed. Entries that show only a call come without a potency. Activity calls are given as the source filed them. Calls come from the whole dose curve; as a rule, active = well fitted cell-killing curve with a large enough effect; inconclusive = small, poorly fitted or top-dose-only effect; inactive = no such curve, though single readings can be large or run the other way.
Potency is the fitted concentration of half-maximal effect.

This experiment is described as follows: qHTS of pediatric cancer cell lines to identify multiple opportunities for drug repurposing: Primary screen for OHS-50 cells (AID 1347103). Note: nearly all actives have a fitted effect of over 40% in size. As to conditions: OHS-50 osteosarcoma viability, CellTiter-Glo luminescence, 48 h; series mostly up to 57.3 µM. The text has this:
Drug repurposing or repositioning has been offered as a strategy for drug development in oncology programs. This approach has special potential for childhood cancers and other rare or orphan diseases, where the expected return on new drug development has been a disincentive to pharmaceuticals.
In this project we exploit the poly-pharmacology of drugs to discover new indications via phenotypic screening of a panel of 19 well-characterized cell lines derived from solid tumors seen in children and adolescents. The goal is to identify approved drugs with previously unrecognized anticancer properties that has the potential to reveal new mechanisms and biological processes involved in carcinogenesis or drug resistance. We employed a titration-based paradigm (quantitative high-throughput screening or qHTS), where all compounds were tested at multiple concentrations for their effect on cell viability. Concentration-response curves (CRCs) were derived directly from the primary screen, and both potency and efficacy values were used to identify compounds with robust bioactivity profiles. We screened the NIH Chemical Genomics Center (NCGC) Pharmaceutical Collection (NPC) and Mechanism Interrogation Plate (MIPE) small molecule collections of approved and investigational compounds against these cell lines; and measured metabolically active cells after 48 hours of compound treatment as a proxy for cell viability.
Assay Submitter: Nathalia J. Martinez, National Center for Advancing Translational Sciences, National Institutes of Health, Rockville, MD, USA; email: natalia.martinez@nih.gov
[1] Shen, M et al. Quantitative high-throughput phenotypic screening of pediatric cancer cell lines identifies multiple opportunities for drug repurposing. Oncotarget 2017 Dec 19;9(4):4758-4772. PMID 29435139.
The cells were obtained from University of North Carolina (UNC), Pediatric Preclinical Testing Program (PPT), and Coriell Institute (CI).
qHTS cell viability assay:
Cells were assayed in growth media at a density of 500-1,000 cells/well. Five microliters of cells were dispensed into 1,536-well, white, solid-bottom, TC-treated plates (Greiner Bio One) using a multidrop dispenser and incubated at 37 degrees C, 5% CO2, under a humidified atmosphere for 5 hours. Twenty-three nanoliters of compounds and controls (neutral control DMSO or positive control bortezomib at final concentration of 2.3 µM) were subsequently transferred by Kalypsys pintool. For primary screens, the MIPE collection was tested at 11-point dilutions (final concentrations range from 0.78 nM to 46 µM) and the NPC collection at 8-point dilutions (final concentrations range from 0.59 nM to 46 µM). Compounds tested in follow-up screens were assayed at 11-point dilutions. Cells were incubated for 48 hours, followed by addition of 3 µL of CellTiter-Glo (Promega). After a 15 min incubation at room temperature, samples were analyzed for luminescence intensity using a ViewLux High-throughput CCD imager equipped with clear filters.
On to `COc1ccc(CN2CCNCC2)c(OC)c1OC`, for which the Potency entry is “inactive”.

On to `Nc1ccc(N)cc1`, for which the Potency result was “inactive”.

Regarding `CCCC[N+]1(C)[C@@H]2CC(OC(=O)[C@H](CO)c3ccccc3)C[C@H]1[C@@H]1O[C@@H]12` (stereo not given in full), the Potency result was “inactive”.

For `C[C@H](CN1CCOCC1)C(C(=O)N1CCCC1)(c1ccccc1)c1ccccc1`, the Potency was 43.4 µM (active).

In the case of `COc1ccc2c(C(=O)c3ccc(Cl)cc3)c(C)n(CC(=O)O)c2c1`, the Potency result was “inactive”.

With `CC1N=C(N)OC1c1ccccc1` (stereo not given), the Potency entry was “inactive”.

Take `COc1ccc2c3c1O[C@H]1[C@@H](O)C=C[C@H]4[C@@H](C2)N(C)CC[C@@]341`: the Potency was 44 µM (active).

For the compound `C[C@]12CC[C@H]3[C@@H](CCC4=CC(=O)CC[C@@]43C)[C@@H]1CC[C@@H]2C(=O)O`, the Potency result is “inactive”.

For the compound `c1ccc2c(c1)Sc1ccccc1N2CC1CN2CCC1CC2` (stereo not given), the Potency was 19.5 µM (active).

Regarding `CCOC(=O)NC(O)C(Cl)(Cl)Cl` (stereo not given), the Potency result was “inactive”.

Take `CC(C)(C)OC(=O)c1ncn2c1[C@@H]1CCCN1C(=O)c1c(Br)cccc1-2`: the Potency result is “inactive”.

As to `CCOC(=O)c1ncn2c1CN(C)C(=O)c1c(I)cccc1-2`, the Potency entry was “inactive”.

For the compound `CCc1cc(OC)c(C[C@H](C)N)cc1OC`, the Potency result is “inactive”.

For the compound `CCOC(=O)C1(c2ccccc2)CCN(CCc2ccc(N)cc2)CC1`, the Potency result was “inactive”.

Take `CCC1(c2ccccc2)CCC(=O)NC1=O` (stereo not given): the Potency result is “inactive”.

Turning to `N#Cc1nn(-c2c(Cl)cc(C(F)(F)F)cc2Cl)c(N)c1S(=O)C(F)(F)F` (stereo not given), the Potency was 24.6 µM (active).

For `OC(O)C(Cl)(Cl)Cl`, the Potency entry is “inactive”.

On to `CCOC(=O)C(c1c(O)c2ccccc2oc1=O)c1c(O)c2ccccc2oc1=O`, for which the Potency entry is “inactive”.

Take `C[C@]12CC[C@H]3[C@@H](CC=C4C[C@@H](O)CC[C@@]43C)[C@@H]1CC[C@@H]2O`: the Potency result was “inactive”.

With `CC#C[C@]1(O)CC[C@H]2[C@@H]3C[C@H](C)C4=CC(=O)CC[C@]4(C)[C@H]3CC[C@@]21C`, the Potency was 19.5 µM (active).

For the compound `Clc1ccc(CSC(Cn2ccnc2)c2ccc(Cl)cc2Cl)cc1` (stereo not given), the Potency is 27.6 µM (active).

On to `CCS(=O)(=O)C(C)(C)S(=O)(=O)CC`, for which the Potency result is “inactive”.

On to `CC[C@H](O)C(C[C@H](C)N(C)C)(c1ccccc1)c1ccccc1`, for which the Potency entry is “inactive”.

With `O=C(O)CCCCCCNC1c2ccccc2CCc2ccccc21`, the Potency result is “inactive”.

Take `COc1cc(CC#N)cc(OC)c1OC`: the Potency entry was “inactive”.

For the compound `COP(=O)(OC)C(O)C(Cl)(Cl)Cl` (stereo not given), the Potency result is “inactive”.

Consider `ClCc1cccc(Cl)c1`, for which the Potency result is “inactive”.

On to `ClC1=C(Cl)C2(Cl)C(CBr)CC1(Cl)C2(Cl)Cl` (stereo not given), for which the Potency entry is “inactive”.

Consider `Oc1ccc2[nH]cc(CCCCN3CC=C(c4ccccc4)CC3)c2c1`, for which the Potency is 27.6 µM (active).

Regarding `NC(=O)CN1CCCC1=O`, the Potency entry is “inactive”.

As for `CC(C)C(Br)C(=O)NC(N)=O` (stereo not given), the Potency result was “inactive”.

Turning to `CN(C)C(=O)Oc1cc(OC(=O)N(C)C)cc(C(O)CNC(C)(C)C)c1` (stereo not given), the Potency entry was “inactive”.

For `CNC(=O)NC(O)C(Cl)(Cl)Cl` (stereo not given), the Potency entry is “inactive”.

Consider `C[C@@H]1CN(C2CCC(C#N)(c3ccc(F)cc3)CC2)CC[C@]1(C(=O)O)c1ccccc1` (stereo not given in full), for which the Potency entry is “inactive”.

Consider `C1CN2CCC1CC2`, for which the Potency entry was “inactive”.

`CCCCCCCCC(=O)NCc1ccc(O)c(OC)c1`: the Potency was 0.001 µM (active).

As to `C[N+]1(C)[C@@H]2CC[C@H]1CC(OC(=O)C(CO)c1ccccc1)C2` (stereo not given in full), the Potency result was “inactive”.

Consider `CCN(Cc1ccc(Cl)nc1)/C(=C/[N+](=O)[O-])NC`, for which the Potency result was “inactive”.

Turning to `O=C(O)Cc1ccccc1`, the Potency entry was “inactive”.

On to `CNC(C)Cc1ccccc1OC` (stereo not given), for which the Potency entry is “inactive”.
